Results from PubChem BioAssay (NCI).
The panel holds about 83,000 compounds, 20% with a hit somewhere; the sample as a whole holds those more often.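 For each line, cells grew in 96-well plates with the test compound present at a single concentration for 48 hours.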 Activity calls are given as the source filed them. How the source made its calls: active means growth percent below 10; inactive means the rest.

Columns and labels:
Experiment in all cases: NCI-60 one-dose screen, 48 h (100 = growth as untreated, 0 = no growth, -100 = all killed)
Conditions in all cases: 10 µM unless noted
T-47D breast = tested on: T-47D breast
BT-549 breast = tested on: BT-549 breast
MDA-MB-435 melanoma = tested on: MDA-MB-435 melanoma
SW-620 colon = tested on: SW-620 colon
MCF7 breast = tested on: MCF7 breast
HCT-116 colon = tested on: HCT-116 colon
HCC-2998 colon = tested on: HCC-2998 colon
KM12 colon = tested on: KM12 colon

Measured: growth

Fc1ccc2nc(-c3ccc(-c4noc(-c5ccc(Cl)cc5)n4)cc3)[nH]c2c1
inactive: T-47D breast 92.9% | BT-549 breast 93.9% | MDA-MB-435 melanoma 105% | SW-620 colon 107% | MCF7 breast 105% | HCT-116 colon 95.6% | HCC-2998 colon 106% | KM12 colon 93.1%

O=C(Nc1ccccc1Cl)Oc1ccc2ccccc2c1
inactive: T-47D breast 88.5% | BT-549 breast 133% | MDA-MB-435 melanoma 105% | SW-620 colon 103% | MCF7 breast 84.4% | HCT-116 colon 95.3% | HCC-2998 colon 95.1% | KM12 colon 95.9%

CCCCCCCCCCCCCC[N+](C)(C)CCCCCCCCCCCCCC
inactive: T-47D breast 57.5% | BT-549 breast 92.3% | MDA-MB-435 melanoma 39.4% | SW-620 colon 76% | MCF7 breast 77.3% | HCT-116 colon 51.4% | HCC-2998 colon 62.1% | KM12 colon 76.2%

Clc1cc(Br)ccc1-c1ccc(CNCC2CCNCC2)o1
inactive: T-47D breast 43.8% | BT-549 breast 77.9% | MDA-MB-435 melanoma 52.9% | SW-620 colon 24.5% | MCF7 breast 39.7% | HCT-116 colon 40.9% | HCC-2998 colon 88.2% | KM12 colon 53.9%

C1=C\CCCCN2CC[C@H]3[C@H](CCCC/C=C\CCCN4C[C@@H](CCCCC/1)C[C@@H]3C4)C2
inactive: T-47D breast 71.4% | BT-549 breast 89.5% | SW-620 colon 79.8% | MCF7 breast 22.7% | HCT-116 colon 43.6% | HCC-2998 colon 22.1% | KM12 colon 58.1%
active: MDA-MB-435 melanoma -70.3%

CCSc1ccc([C@@H]2[C@@H](N)C(=O)N2c2cc(OC)c(OC)c(OC)c2)cc1
active: MDA-MB-435 melanoma -59.7%
inactive: T-47D breast 60.3% | BT-549 breast 32.7% | SW-620 colon 25.8% | MCF7 breast 19.6% | HCT-116 colon 10.2% | HCC-2998 colon 31.2% | KM12 colon 19.4%

CC(C)OC(=O)c1ccc([N+](=O)[O-])cc1
inactive: T-47D breast 108% | BT-549 breast 113% | MDA-MB-435 melanoma 125% | SW-620 colon 109% | MCF7 breast 117% | HCT-116 colon 110% | HCC-2998 colon 113% | KM12 colon 113%

O=c1c2sc3ncc(Cl)cc3c2nnn1-c1cccc(Cl)c1
inactive: T-47D breast 74.7% | BT-549 breast 85.4% | MDA-MB-435 melanoma 66.9% | SW-620 colon 80.5% | MCF7 breast 82.5% | HCT-116 colon 31.3% | HCC-2998 colon 125% | KM12 colon 87.4%

CCCCCCCCCCCCCCC(C(=O)OCC)C(=O)OCC
inactive: T-47D breast 101% | BT-549 breast 104% | MDA-MB-435 melanoma 96.1% | SW-620 colon 107% | MCF7 breast 98.5% | HCT-116 colon 109% | HCC-2998 colon 106% | KM12 colon 108%

O=C(Nc1ccc2[nH]c3ccccc3c2c1)c1ccccc1Cl
inactive: T-47D breast 43.7% | BT-549 breast 61.2% | SW-620 colon 28.2% | MCF7 breast 21.8% | HCT-116 colon 25.4% | HCC-2998 colon 64.3% | KM12 colon 24.4%
active: MDA-MB-435 melanoma -53.1%

c1ccc2c(Cc3csc4ccccc34)csc2c1
active: MDA-MB-435 melanoma -9.16%
inactive: T-47D breast 78.9% | BT-549 breast 92.2% | SW-620 colon 62.6% | MCF7 breast 68.4% | HCT-116 colon 78% | HCC-2998 colon 85.3% | KM12 colon 75.8%

CC(OC(=O)Nc1cccc(Cl)c1)C(=O)O (stereo unspecified)
inactive: T-47D breast 93.2% | BT-549 breast 113% | MDA-MB-435 melanoma 82.8% | SW-620 colon 99.5% | MCF7 breast 99.7% | HCT-116 colon 97.2% | HCC-2998 colon 99.8% | KM12 colon 101%

COc1ccc(C2CC(c3ccc(Nc4ccnc5cc(Cl)ccc45)cc3)=NN2c2ccccc2)cc1 (stereo unspecified)
inactive: T-47D breast 92.9% | BT-549 breast 99.8% | MDA-MB-435 melanoma 80.3% | SW-620 colon 96.3% | MCF7 breast 81.9% | HCT-116 colon 72.4% | HCC-2998 colon 101% | KM12 colon 94.2%

CCN(CC)Cc1cc(Nc2ccnc3cc(Cl)ccc23)cc(-c2ccc(Cl)cc2)c1O
inactive: T-47D breast 50.9% | BT-549 breast 25.4% | MDA-MB-435 melanoma 35.4% | SW-620 colon 12.3% | MCF7 breast 14.8% | HCT-116 colon 43.4% | HCC-2998 colon 64.3% | KM12 colon 34.5%

CCOC(CN1CCN(CC(C)C(=O)c2ccccc2)CC1)c1ccccc1 (stereo unspecified)
inactive: T-47D breast 92.8% | BT-549 breast 115% | MDA-MB-435 melanoma 102% | SW-620 colon 106% | MCF7 breast 80.6% | HCT-116 colon 109% | HCC-2998 colon 115% | KM12 colon 104%

O=c1cc(-c2ccc3c(c2)OCCO3)oc2cc(Cl)ccc12
inactive: BT-549 breast 81.4% | SW-620 colon 28.6% | MCF7 breast 77.8% | HCC-2998 colon 66.2% | KM12 colon 21.3%
active: T-47D breast 1.86% | MDA-MB-435 melanoma 7.43% | HCT-116 colon -1.49%

FC(F)(F)C1=NNC(c2ccc3ccccc3c2)=NN1
inactive: T-47D breast 96.7% | BT-549 breast 107% | MDA-MB-435 melanoma 102% | SW-620 colon 97.9% | MCF7 breast 88.7% | HCT-116 colon 100% | HCC-2998 colon 118% | KM12 colon 93.7%

NCCCOc1cc2ccccc2cc1C(=O)NCCCOc1cc2ccccc2cc1C(=O)Nc1ccc(Cl)cc1O
active: T-47D breast -67.6% | BT-549 breast -39.8% | MDA-MB-435 melanoma -85.5% | SW-620 colon -73.9% | MCF7 breast -93.5% | HCT-116 colon -85.8% | HCC-2998 colon -92.3% | KM12 colon -2.6%

COC1=CC(c2ccc[nH]2)=N/C1=C\c1[nH]c(C)c(C(=O)CCCCCCCCC(=O)O[C@H]2CC[C@H]3C4CCc5cc(O)ccc5C4CC[C@]23C)c1C (stereo partly specified)
inactive: T-47D breast 29.8% | BT-549 breast 38.3% | MDA-MB-435 melanoma 14.3% | MCF7 breast 24.1% | HCC-2998 colon 26.2% | KM12 colon 17.5%
active: SW-620 colon 6.58% | HCT-116 colon 7.77%

Oc1c(C(c2ccc(F)cc2)N2CCCCC2)ccc2cncnc12 (stereo unspecified)
inactive: BT-549 breast 25.8% | MDA-MB-435 melanoma 14.1% | SW-620 colon 18.1% | HCT-116 colon 11.1% | HCC-2998 colon 32.3% | KM12 colon 16.2%
active: T-47D breast 5.62% | MCF7 breast 6.3%

COc1ccc(/C(=C\c2ccc3c(c2)OCO3)C(=O)Nc2nc3ccccc3s2)cc1
inactive: T-47D breast 86.1% | BT-549 breast 103% | MDA-MB-435 melanoma 99.1% | SW-620 colon 108% | MCF7 breast 107% | HCT-116 colon 85.4% | HCC-2998 colon 109% | KM12 colon 101%

COc1ccc(Br)c2ccccc12
inactive: T-47D breast 97.9% | BT-549 breast 123% | MDA-MB-435 melanoma 105% | SW-620 colon 106% | MCF7 breast 100% | HCT-116 colon 108% | HCC-2998 colon 104% | KM12 colon 109%

Cc1cc(NC(=O)c2ccc(N)cc2)ccc1N=Nc1ccc2cc(S(=O)(=O)O)cc(S(=O)(=O)O)c2c1
inactive: T-47D breast 105% | BT-549 breast 108% | MDA-MB-435 melanoma 101% | SW-620 colon 96.7% | MCF7 breast 109% | HCT-116 colon 111% | HCC-2998 colon 105% | KM12 colon 105%

COc1cc(OC)cc(-c2n/c(=C\c3c(O)[nH]c4ccc(Cl)cc34)cc3c2=Nc2ccccc2-3)c1
active: SW-620 colon -1.36% | HCT-116 colon 2.45%
inactive: T-47D breast 84.9% | BT-549 breast 97.2% | MDA-MB-435 melanoma 99.3% | MCF7 breast 24.3% | HCC-2998 colon 103% | KM12 colon 22.8%

CN1CCN(Cc2ccc(NC(=O)c3cnc(F)c(C#Cc4cnc(N)c5ncccc45)c3)cc2C(F)(F)F)CC1
inactive: T-47D breast 30.3% | BT-549 breast 41.9% | MDA-MB-435 melanoma 10.2% | MCF7 breast 42.6% | HCC-2998 colon 40.7% | KM12 colon 11.2%
active: SW-620 colon 8.66% | HCT-116 colon 7.2%

CCCCN(CCCC)CCCN=c1nc2c(c(N)n1-c1ccccc1)c(=S)n(-c1ccccc1)c(=S)n2-c1ccccc1
active: T-47D breast -62.1% | BT-549 breast -90.6% | MDA-MB-435 melanoma -100% | SW-620 colon -100% | MCF7 breast -88.1% | HCT-116 colon -25% | HCC-2998 colon -91.5% | KM12 colon -100%

O=C(CCCCCCc1nc2ccc(Br)cc2[nH]1)NO
inactive: BT-549 breast 16.4%
active: T-47D breast -32.3% | MDA-MB-435 melanoma -10.5% | SW-620 colon -76.8% | MCF7 breast 1.84% | HCT-116 colon -89.2% | HCC-2998 colon -51.7% | KM12 colon -65.4%
